# The supplement of paper PMC6555819
# Legend:
# Assay in all cases: PBM binding z-score (relative to random genomic background probes); higher = stronger binding; sequences stand for … in GC…GCGATTGACAGCGTAGAATGAAGG
# [1] = tested on: PPARg:RXRa DBDmut IVT, anti-RXR (DBD mutation: RXRa K156A/R161A, NR concentration 270 nM, RXRa partner concentration 90 nM)
# Summary of the method: (§1)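 Ligand-free nuclear receptor dimers were applied to custom Agilent 4×180K protein-binding microarrays whose double-stranded probes carried direct-repeat seeds, single-nucleotide variants, half-site ablations and random human genomic background sequences in 34-nt variable regions. Incubation lasted 1 h. Binding z-scores were computed against the random background probes from regression-normalized fluorescence.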
# [2] = tested on: PPARg:RXRa IVT, anti-PPARg (NR concentration 270 nM, RXRa partner concentration 90 nM)
# Summary of the method: as §1
# [3] = tested on: PPARg DBDmut:RXRa IVT, anti-PPARg (DBD mutation: PPARg1 K132A/R137A, NR concentration 270 nM, RXRa partner concentration 90 nM)
# Summary of the method: as §1
# [4] = tested on: PPARg DBDmut IVT, anti-PPARg (DBD mutation: PPARg1 K132A/R137A, NR concentration 270 nM)
# Summary of the method: as §1
# [5] = tested on: PPARg homodimer (NR concentration 180 nM)
# Summary of the method: as §1
# [6] = tested on: PXR:RXRa (NR concentration 270 nM, RXRa partner concentration 90 nM)
# Summary of the method: as §1
# [7] = tested on: PXR homodimer (NR concentration 270 nM)
# Summary of the method: as §1
# [8] = tested on: RARa:RXR (NR concentration 270 nM, RXRa partner concentration 90 nM)
# Summary of the method: as §1
# [9] = tested on: RARa homodimer (NR concentration 270 nM)
# Summary of the method: as §1
# [10] = tested on: RARb:RXRa (NR concentration 270 nM, RXRa partner concentration 90 nM)
# Summary of the method: as §1
Sequence,PBM binding z-score [1],PBM binding z-score [2],PBM binding z-score [3],PBM binding z-score [4],PBM binding z-score [5],PBM binding z-score [6],PBM binding z-score [7],PBM binding z-score [8],PBM binding z-score [9],PBM binding z-score [10]
CCTAGCAGGACAGGGTCACTCAAGCATTTCGCTT,0.172,1.08,-2.12,-1.5,1.08,2.84,0.281,3.62,0.381,2.57
CGTACAGGGTCAGCTAGGCCAGAGTAGGGACGGC,1.75,2.64,0.166,-0.287,1.47,2.28,-0.805,3.32,-0.147,4.16
CCGACTGGGGCATACGGTTACCATAAGCCAGCCC,2.5,2.15,-0.604,-1.2,0.276,-0.401,-0.646,-0.126,-0.0238,0.496
TCATATAGGTAATACAGGTGAAACTCGGCATCTA,4.14,3.73,1.2,0.856,1.01,0.879,0.269,1.17,1.3,0.809
TAGCCTAGGTCAGGCGGGCCAGTATAGTGTCGGC,0.604,1.7,-0.617,-0.515,-0.227,0.158,-0.632,0.923,-0.619,3.16
GATACAGGGCCAAGGCCAGAGTACGCGTATTGAT,-0.255,-0.178,-0.899,-1.53,-0.373,-0.55,-0.406,-0.762,-0.587,0.946
CCGTCTGGGGCAAAGGTTACCATACTCAGTACGA,3.2,5.43,-0.238,-0.231,1.64,2.45,-0.428,4.24,-0.0466,2.5
AACTCTAGGTAAGACTCAGTTCAGTGAAGAACGC,1.6,0.848,0.278,-0.04,0.345,0.534,0.651,0.155,0.797,0.272
CCTACTTGGTCAAGGTCACACACGCTATAGGTAC,2.5,3.56,0.858,1.02,3.34,4.31,1.72,4.29,2.21,4.18
ACTATTAGTTGAGACGAGTGCAACCGATAGGTTG,0.000618,0.0242,0.728,0.584,0.204,1.96,0.737,0.0877,-0.0239,0.0996
CCTACTGGGCCATCCAGAGGTCATTGATCATATG,4.14,4.6,0.419,0.464,2.88,5.05,2.23,4.9,0.594,3.21
TGAATGAGGTTATAAGATCAGGGGACGTTGCAAA,1.5,1.82,0.706,0.291,0.361,0.901,0.3,1.58,0.169,1.43
ACAAGTTGGTCAGCTGAGGTCACACACAATTCGG,1.87,2.89,0.789,1.03,2.69,5.44,2,4.44,1.01,3.65
GCTGCTAGGTCAACTGTTGGTCAGCTAAAGCTCG,5.26,4.32,0.227,-0.586,1.68,1.48,-0.906,2.9,-0.53,4.42
GCAAGCAGGCCATTTGGGTCACTCAATGACGGGC,1.67,2.35,-0.319,-0.988,0.0293,0.422,0.0274,0.6,-0.747,1.33
TCGAGTAGGTTACCAATGGAGCATTCAGCTTTCT,3.08,2.37,-0.0505,-0.361,-0.556,-0.0122,-0.741,-0.35,-0.787,0.629
CCTACTGGGCCATCAAGTCATTGATATCAACGTT,3.82,3.91,-0.107,0.228,0.653,-0.138,-0.334,0.32,0.00429,0.23
AGAATGAGGTTACCAAAGATCAGGGAAACGCTTG,3.53,3.38,1.26,1.04,1.16,1.38,0.241,2.16,-0.326,2.03
TCTCGGAGGACAAGAAAGGTCAGAGCTCGACATC,1.37,0.954,-0.439,-0.79,2.62,3.55,0.191,4.02,0.689,4
CCTCGGAGGACAACAGGAGGTCAGAGCTGCCAGA,0.299,0.564,-0.994,-1.03,1.72,2.02,0.105,2.3,0.364,2.84
TGTCAAAGTTCAAAGGTAAGGTAAGTATCCACAC,0.662,4.2,2.56,2.04,6.17,5.8,5.17,6.32,2.15,5.2
TCTGATAGGTCAACGATGGTCAGCTAATCTGCTA,3.63,3.48,0.759,0.735,2.17,3.01,-0.308,3.7,1.12,4.44
CCTTACGGGTCACTGACAAGTTATAGCATTTGGA,3.61,3.76,0.661,0.743,2.03,2.77,-0.0294,3.98,1.19,3.81
GGAATGAGGGCATTCGAGTTGATAGCATGGCGAT,4.4,3.1,1.13,-0.209,0.811,4.13,1.54,1.44,-0.137,1.72
GCGGCTAGGTCAACTGATGGTCAGCTAAAGCTCG,3.34,3.06,-0.724,-1.01,1.76,1.59,-0.666,2.84,-0.107,4.36

Sequence,PBM binding z-score [1],PBM binding z-score [2],PBM binding z-score [3],PBM binding z-score [4],PBM binding z-score [5],PBM binding z-score [6],PBM binding z-score [7],PBM binding z-score [8],PBM binding z-score [9],PBM binding z-score [10]
CCTAGTTGGTCAAGGTCACTCACGCTATAGGTAC,2.34,3.16,0.496,1.05,3.66,3.73,2.8,3.58,2.53,4
CGTCAAAGTTCAACTAAGGTAACGTCAAGCACGC,0.771,2.28,0.0665,0.943,3.82,5.69,4.39,4.56,1.85,5.3
GCGACTGGGGCAAAGCAGGTTACCCTAAGGTTGG,4.69,3.9,-0.575,-1.15,0.0575,0.0911,-0.579,0.634,-1.43,0.752
CGAACTAGGTCATCCAGGATAGTGAATACATTGA,7.97,8.31,1.76,1.58,1.43,1.54,0.608,2.18,1.13,3.78
CGTCCAAGGTCATAGGAGGTCAGAGAAGACAGAT,3.19,4.81,1.6,0.958,3.89,6.83,4.38,6.6,1.92,5.51
ATCTCTAGGTAAAGATAGTACAGTGAATGCAAAT,1.46,1.59,1.31,1.08,1.02,0.0817,0.418,0.0539,1.54,0.0238
CGTCCAAGGTCAGAGAGGTCTGTGAATGCCGAGT,2.15,2.25,-0.507,-0.56,2.09,2.96,1.23,3.24,0.529,4.49
CATTACGGGTCACGAGGTTATAGCACGACGAGCG,5.61,5.99,1.73,1.78,4.62,4.8,0.703,6.52,1.04,4.68
CCGACTGGGCCAAGGTTACCATAACGCACAGCCA,1.61,1.71,0.193,-0.788,0.313,0.153,-0.166,0.508,-0.101,0.98
CAGCCTAGGTCAGGGACAGTATAGGAGGAACGTT,1.29,1.68,-0.599,-0.73,0.801,0.546,-0.219,1.22,0.00135,3.4
TCTATTAGTTGTAGGGCAACCGACGAGTCCGTTT,3.04,2.66,0.777,1.16,0.517,0.457,0.613,0.212,0.401,0.601
ATATGTAGGTTCGCTGGGGTCATTCAGACTAGGC,3.5,3.76,1.92,1.5,2.78,6.18,12.4,6.02,1.12,2.72
CGAACTAGATCAGAACAGGACAGTGAAGGATGAT,0.901,0.144,0.0731,0.309,0.437,-0.412,0.0691,-0.383,0.626,-0.179
TGAATTAGGTTATAAGATCAGGGAACGTTGCAAA,5.05,4.53,1.08,1.15,1.14,-0.000172,0.301,-0.0809,1.34,0.576
ATCTCTAGGTAACTAAGTTCAGTGAATGCCGAAC,2.67,2.89,1.24,1.19,1.29,2.49,2.44,1.25,0.922,1.37
GCTAGTTGGTCAGTAAAAGGTAACACACCGGTCG,0.651,0.622,-0.712,0.0528,0.535,0.2,0.0944,0.372,0.548,1.03
GCGACTGGGGCTTCAGCAGGTTACCATAACTTAA,0.693,0.216,-0.978,-1.13,0.227,-0.117,-0.245,0.339,-0.857,-0.108
CTCGAAAGGTCGTGCTCTGGTGAGTATACCAAAC,1.12,1.7,0.0542,0.48,1.41,2.92,-0.238,3.6,0.169,3.86
GCAGACAGTTGAAACGCAGGTAACTCAGGGTGGC,-0.661,-0.74,-1.02,-0.586,-0.714,-0.372,-0.779,0.0801,-0.512,-0.0972
GCGACTAGGGCATCAGCAGGTTACCATAACTTAA,4.76,3.7,-0.562,-0.523,0.128,-0.0606,-0.519,0.482,-0.519,1.13
TCATATAGGTCAAGGTGAAAGTCGAACGATATGA,6.82,7.8,3.34,3.56,2.98,3.06,0.0786,3.99,0.732,4.84
TCATATAGGTCAACAGGTGAAAGTCCGTAAGTTA,7.13,7.59,3.03,1.96,3.88,3.49,1.08,4.84,2.3,4.83
GATACAGGGTCAAGGCCAGAGCACGCGTATTGAT,2.49,4.08,0.585,0.0811,2.41,3.86,0.352,4.64,0.569,4.5
CCTCGGAGAACAACAGGAGGTCAGAGCTGCCAGA,-0.197,-0.0712,-1.48,-1.85,1.77,1.71,0.361,2.04,0.98,2.01
